TROY signal inh: inhibitors of TROY-driven NF-kB signaling, primary screen, Q293 LMP1-TROYcd cells, NF-kB luciferase, uHTS. Q293 LMP1-TROYcd NF-kB luciferase reporter, 4 h. inhibition, % at 10 µM. hit rate 0.98% among 360,000. AID 1347056, 2019;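 active = compounds whose plate-normalised and pattern-corrected inhibition of the luciferase reporter signal at the single screening dose is 50% or more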
TWEAK Fn14 block: inhibitors of TWEAK-Fn14 signaling, primary screen, luciferase reporter cells, uHTS | inhibition, % at 10 µM | hit rate 2% among 360,000 | TWEAK-stimulated Fn14 reporter cells, luciferase luminescence, 8 h; in the data active = inhibition above about 50%
LGR2 antag: inhibitors of bursicon-induced LGR2 CRE-luciferase signal, primary screen, cell-based, HEK293, CRE-luciferase reporter, bursicon stimulation. Drosophila bursicon receptor LGR2 (rickets). bursicon-stimulated, 4 h. inhibition, % at 9.99 µM. hit rate 0.35% among 380,000;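 active = drop in luminescence signal, shown as inhibition above about 50% in the replicate tests, limit read from the data, passing the limit was not always enough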;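 also: agonist challenge used bursicon conditioned medium at about half maximal strength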
HSP90 refold inh: HSP90 inhibitors, primary screen, cell lysate, luminescence | Heat shock protein HSP 90 (rabbit reticulocyte lysate; luciferase refolding) | Rabbit reticulocyte lysate, luciferase refolding luminescence, 3 h | inhibition, % at 5.6 µM | hit rate 0.91% among 290,000;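 active = inhibition above the screen-wide mean plus 3 SD, computed separately per campaign, cut at about 16% in these data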;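 also: inhibitors lower the luminescence because luciferase stays unfolded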
HSP90 inh confirm: HSP90 inhibitors, confirmation, cell lysate, luminescence; shares compounds with HSP90 refold inh; rabbit reticulocyte lysate, luciferase refolding luminescence, 3 h; inhibition, % at 5.9 µM; hit rate 64% among 2,300; AID 1846, 2009; in the data active = inhibition above about 18%
FLuc counter: firefly luciferase inhibitors, HSP90 counter-screen, confirmation, artefact control for HSP90 inhibitor project, biochemical, luminescence, triplicate; shares compounds with HSP90 refold inh; purified native firefly luciferase; inhibition, % at 5.9 µM; hit rate 48% among 2,300; AID 1847, 2009;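 active = inhibition above the mean inhibition of all tested sample wells plus 3 SD, cut at about 10% in these data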
Target sequence (P08659 whole entry, looked up): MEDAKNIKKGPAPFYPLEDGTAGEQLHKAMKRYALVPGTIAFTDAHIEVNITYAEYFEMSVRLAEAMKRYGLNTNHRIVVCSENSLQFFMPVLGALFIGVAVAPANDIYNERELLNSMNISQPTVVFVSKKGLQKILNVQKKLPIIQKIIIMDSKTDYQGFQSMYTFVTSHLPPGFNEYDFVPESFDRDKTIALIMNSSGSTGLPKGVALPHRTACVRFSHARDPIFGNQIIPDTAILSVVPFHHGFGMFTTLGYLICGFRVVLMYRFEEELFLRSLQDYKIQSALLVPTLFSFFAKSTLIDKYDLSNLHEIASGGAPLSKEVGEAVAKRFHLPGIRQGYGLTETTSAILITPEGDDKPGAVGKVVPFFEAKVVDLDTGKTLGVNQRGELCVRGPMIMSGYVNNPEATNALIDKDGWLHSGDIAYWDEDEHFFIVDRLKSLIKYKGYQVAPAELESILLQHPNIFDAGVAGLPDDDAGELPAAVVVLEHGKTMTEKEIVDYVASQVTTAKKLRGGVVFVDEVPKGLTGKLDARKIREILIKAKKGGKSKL
Large screens that a line does not name were inactive (follow-up assays come after a bar, where shown). Sampled rows, rich in hits. Any-hit rate of the full collection: about 2.2%.

COc1ccc(C#Cc2ccc([C@H]3[C@@H](CO)N4CCCCN(C(=O)Cc5ccccc5)C[C@H]34)cc2)cc1	none (no result: TROY signal inh, TWEAK Fn14 block, HSP90 refold inh)
O=C1NC(=S)N(c2ccccc2)C(=O)/C1=C/c1ccco1	none
CCCCCCOc1ccc(CN2CCN(CC)CC2)cc1	TROY signal inh 60, TWEAK Fn14 block 66, HSP90 refold inh 30 (no result: LGR2 antag) | HSP90 inh confirm 25 | FLuc counter inactive
CCOc1cccc(N2C(=O)/C(=C/c3ccco3)C(=O)NC2=S)c1	HSP90 refold inh 32 | HSP90 inh confirm inactive | FLuc counter 19
Cc1ccc(OCCOc2cccc(C=C3C(=O)NC(=O)NC3=O)c2)cc1	HSP90 refold inh 30 | HSP90 inh confirm 45 | FLuc counter 14

Screening data: PubChem BioAssay, several laboratories
